The record followed here is PubChem BioAssay (Tox21).

Test [1] in a line: Nuclear factor erythroid 2-related factor 2/antioxidant responsive element (Nrf2/ARE) small molecule agonists: qHTS cell viability counter screen in human keratinocytes (AID 1919968; active = well fitted curve in the direction sought with a large enough effect in the repeat runs; an effect the other way counts as inactive or inconclusive; note: nearly all actives have a fitted effect of over 55% in size; note: potency is the fitted concentration of half-maximal effect). Put shortly: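 Stably transfected HaCaT (KeratinoSens), 1,500/well. Test agents in DMSO were applied for 23 h, 37 C/5% CO2. CellTiter-Fluor was incubated 1 h before the fluorescence read.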
Test [2] can be described thus: Nuclear factor erythroid 2-related factor 2/antioxidant responsive element (Nrf2/ARE) small molecule agonists: luciferase reporter gene qHTS assay in human keratinocytes (AID 1919969). Note: nearly all actives have a fitted effect of over 35% in size. Note: potency is the fitted concentration of half-maximal effect.
The target of test [3] is Gonadotropin-releasing hormone receptor (Homo sapiens) (UniProt P30968). Briefly: Human gonadotropin-releasing hormone receptor (GnRHR) small molecule agonists, calcium flux assay in GnRHR-HEK293 cells (AID 1920063). Note: nearly all actives have a fitted effect of over 35% in size. Note: potency is the fitted concentration of half-maximal effect. Summed up: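 Stable human GnRHR HEK293 line. 18 h plating, then calcium dye for 1 h at 37 C. Agonist-mode compound addition from DMSO stocks; fluorescence monitored 3 min.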
Chain of Gonadotropin-releasing hormone receptor (Homo sapiens) (P30968 whole entry, looked up): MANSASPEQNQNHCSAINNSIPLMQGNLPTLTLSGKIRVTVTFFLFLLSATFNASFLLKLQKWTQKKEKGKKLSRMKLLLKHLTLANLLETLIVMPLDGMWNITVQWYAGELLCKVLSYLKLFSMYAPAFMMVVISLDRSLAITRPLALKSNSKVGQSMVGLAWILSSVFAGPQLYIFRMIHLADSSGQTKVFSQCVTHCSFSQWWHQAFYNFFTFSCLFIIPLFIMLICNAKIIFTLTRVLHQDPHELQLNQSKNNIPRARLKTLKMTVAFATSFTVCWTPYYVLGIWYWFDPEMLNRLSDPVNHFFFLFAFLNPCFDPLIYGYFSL

Test [4] deals with KiSS-1 receptor (Homo sapiens) (UniProt Q969F8). Briefly: Human kisspeptin (KISS1R) small molecule agonists, calcium flux assay in KISS1R-HEK293 cells (AID 1920064; active = well fitted curve in the direction sought with a large enough effect in the repeat runs; an effect the other way counts as inactive or inconclusive). Put shortly:
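After overnight (18 h) culture at 37 C/5% CO2, human KISS1R-HEK293 cells received calcium dye for 1 h, then test compound; emission at 540 nm (excitation 480 nm) was tracked for 3 min.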

A short description of test [5]: G protein-coupled receptor (GPCR) small molecule agonists, calcium flux assay: HEK293 wild type cell line counter screen (AID 1920065). Put shortly:
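Following 18 h incubation at 37 C/5% CO2, plates got calcium dye for 1 h; compounds, ATP or DMSO were then pinned in and fluorescence followed kinetically (480/540 nm).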

Test [6] is described as follows: p53 small molecule agonists, cell-based qHTS assay with human liver microsomes (AID 1963577).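 Note: p53 response element beta-lactamase reporter cells with liver microsomes plus NADPH.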 Summed up:
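Reporter activation was measured by LiveBLAzer fluorescence intensity in p53RE-bla cells, which had been exposed to compounds for 16 h at 37 C alongside 0.5 mg/mL human liver microsomes and 0.5 mg/mL NADPH (final concentrations).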

Test [7] is described as follows: p53 small molecule agonists, cell-based qHTS assay with rat liver microsomes (AID 1963578). Put shortly:
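Compound in DMSO added to p53RE-bla cells 5 h post-plating; rat microsomes/NADPH 0.5 mg/mL final; 16 h, 37 C; LiveBLAzer 2 h RT.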

Test [8] in a line: p53 small molecule agonists, cell-based qHTS assay: qHTS cell viability counter screen (AID 1963581). Note: nearly all actives have a fitted effect of over 45% in size. Put shortly: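 qHTS counter screen: 16 h compound exposure at 37 C of p53RE-bla HCT-116 cells (4,000 per well, seeded 5 h prior), cell viability by ATP luminescence.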
Test [9] can be described thus: p53 small molecule agonists, cell-based qHTS assay (AID 1963582; active = well fitted activation curve with a large enough effect in the signal ratio in the repeat runs, not every such curve was filed as active; the % refers to the signal ratio). Summed up:
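Measured: fluorescence from cleaved LiveBLAzer substrate. System: p53RE-bla cells, 16 h compound treatment at 37 C, 2 h substrate step at room temperature.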

The target of test [10] is 5-hydroxytryptamine receptor 2A (Homo sapiens) (UniProt P28223). Nature of the test: 5-hydroxytryptamine receptor 2A (HTR2A) small molecule antagonists, cell-based qHTS assay (AID 1963586). Note: nearly all actives have a fitted effect of over 45% in size. Note: potency is the fitted concentration of half-maximal effect. Summed up:
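CHO cells stably expressing human HTR2A were plated for 18 h at 37 C, then loaded with calcium dye for 1 h. Compounds were preincubated 5 min at room temperature before DOI (4 nM solution) was added. Kinetic fluorescence was read for 3 min.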

For test [11] the target is unchanged. Nature of the test: 5-hydroxytryptamine receptor 2A (HTR2A) small molecule agonists, cell-based qHTS assay (AID 1963587). Note: nearly all actives have a fitted effect of over 30% in size. Note: potency is the fitted concentration of half-maximal effect. Summed up: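 HTR2A-CHO cells, plated 18 h at 37 C/5% CO2, dye-loaded 1 h at 37 C; compounds in DMSO added by pin tool (agonist mode). Intracellular calcium flux read as kinetic fluorescence on FDSS over 2 min at 1 s intervals.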
The target in test [12] is Muscarinic acetylcholine receptor M1 (Homo sapiens) (UniProt P11229). Briefly: Cholinergic receptor muscarinic 1 (CHRM1) small molecule antagonists, cell-based qHTS assay (AID 1963588). Note: nearly all actives have a fitted effect of over 40% in size. Put shortly:
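Compounds were tested at 15 concentrations in three independent runs. Dye-loaded CHRM1-CHO cells were exposed 5 min at room temperature before stimulation by acetylcholine added at 50nM. Intracellular calcium was read kinetically on FDSS for 3 min.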

Test [13] shares this target. Briefly: Cholinergic receptor muscarinic 1 (CHRM1) small molecule agonists, cell-based qHTS assay (AID 1963589). Note: nearly all actives have a fitted effect of over 35% in size. Summed up: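 Kinetic fluorescence (1 s intervals) of calcium-sensitive dye in human M1 CHO cells after compound addition; cells pre-incubated 18 h at 37 C/5% CO2 and dye-loaded 1 h.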
Test [14] is described as follows: cAMP Responsive Elements (CRE) small molecule agonists, cell-based qHTS assay (AID 1963590). Put shortly: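 Test agents in DMSO were incubated 3 h at 37 C/5% CO2 with CRE-bla HEK 293T cells seeded 18 h earlier; LiveBLAzer B/G FRET substrate was added and read after 2 h at room temperature.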
Test [15] is described as follows: cAMP Responsive Elements (CRE) small molecule antagonists, cell-based qHTS assay (AID 1963591; active = well fitted inhibition curve with a large enough effect in the signal ratio in the repeat runs, not every such curve was filed as active; the % refers to the signal ratio; note: potency is the fitted concentration of half-maximal effect). Summed up: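 Reporter line CRE-bla HEK 293T in dialyzed-FBS DMEM; cells preincubated 18 h, treated 3 h with compound plus NKH477 (0.25 uM final); LiveBLAzer FRET, 2 h RT.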
Test [16] concerns the target Beta-2 adrenergic receptor (Homo sapiens) (UniProt P07550). Nature of the test: Adrenergic beta2 receptor (ADRB2) small molecule agonists, cell-based qHTS assay (AID 1963593).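 Note: CHO cells stably overexpressing human ADRB2.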 Put shortly: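 CHO cells stably over-expressing ADRB2 were plated overnight at 37C, then dosed with compounds plus a stimulation mix containing 100uM IBMX and 25uM Ro-20-1724 for 0.5hr at room temperature. cAMP was measured by HTRF competition, 1hr.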

The target in test [17] is D(2) dopamine receptor (Homo sapiens) (UniProt P14416). Nature of the test: Dopamine D2 receptor (DRD2) small molecule agonists, cell-based qHTS assay (AID 1963594). Note: nearly all actives have a fitted effect of over 35% in size. Put shortly: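 HEK293 cells stably expressing DRD2 were cultured 24 h at 37 C, then given Ro20-1724 (0.1 mM final) and compounds for 10 min at room temperature. NKH477 (200nM) was then added for 30 min. cAMP was read by HTRF.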
Chain of D(2) dopamine receptor (Homo sapiens) (P14416 whole entry, looked up): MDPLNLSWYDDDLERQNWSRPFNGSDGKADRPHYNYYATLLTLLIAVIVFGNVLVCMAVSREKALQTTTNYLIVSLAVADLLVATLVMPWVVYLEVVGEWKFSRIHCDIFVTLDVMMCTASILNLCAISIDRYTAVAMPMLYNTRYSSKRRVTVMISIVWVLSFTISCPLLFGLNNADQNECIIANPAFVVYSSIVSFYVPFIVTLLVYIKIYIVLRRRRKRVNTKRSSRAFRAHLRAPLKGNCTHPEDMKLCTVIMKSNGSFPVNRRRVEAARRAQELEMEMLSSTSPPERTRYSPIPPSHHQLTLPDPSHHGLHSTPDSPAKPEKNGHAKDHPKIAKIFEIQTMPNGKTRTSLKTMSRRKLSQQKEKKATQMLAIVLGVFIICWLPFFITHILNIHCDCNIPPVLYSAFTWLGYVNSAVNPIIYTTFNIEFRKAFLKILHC

The target is the same in test [18]. Briefly: Dopamine D2 receptor (DRD2) small molecule antagonists, cell-based qHTS assay (AID 1963595; active = well fitted inhibition curve with a large enough effect in the signal ratio in the repeat runs, with a control signal flat; the % refers to the signal ratio; note: potency is the fitted concentration of half-maximal effect). Put shortly:
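Antagonism was scored as restored cAMP in HEK293-DRD2 cells. These cells were stimulated with 200 nM NKH477 and 12 nM quinpirole for 30 min at room temperature, in the presence of 0.1 mM Ro20-1724.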

Test [19] is described as follows: p53 small molecule agonists, cell-based qHTS assay with rat liver microsomes: qHTS cell viability counter screen (AID 1963580). Note: nearly all actives have a fitted effect of over 45% in size. Note: potency is the fitted concentration of half-maximal effect. Summed up:
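Luminescent ATP readout (CellTiter-Glo, 30 min at room temperature) reports viability of p53RE-bla HCT-116 cells after 16 h at 37 C with test compounds under metabolic activation by rat liver microsomes and NADPH at 0.5 mg/mL final each.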

Test [20] addresses Beta-2 adrenergic receptor (Homo sapiens) (UniProt P07550). Briefly: Adrenergic beta2 receptor (ADRB2) small molecule antagonists, cell-based qHTS assay (AID 1963592). Note: series mostly up to about 92 µM; nearly all actives have a fitted effect of over 50% in size. Summed up:
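Assay format: CHO-ADRB2 cells, 18-20hr seeding at 37C/5% CO2, then compound plus 1nM isoproterenol agonist mix for 0.5hr RT. Homogeneous time-resolved fluorescence cAMP detection after 1hr, expressed as 665/615 nm ratio.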

Values without a mark were called inactive. Records with an inconclusive call do not appear. Active and inactive are the calls of the source. Unless noted, calls come from the whole dose curve.
% is set by controls: 0 for no effect and ±100 for the full control effect.

Chain of Beta-2 adrenergic receptor (Homo sapiens) (P07550 whole entry, looked up): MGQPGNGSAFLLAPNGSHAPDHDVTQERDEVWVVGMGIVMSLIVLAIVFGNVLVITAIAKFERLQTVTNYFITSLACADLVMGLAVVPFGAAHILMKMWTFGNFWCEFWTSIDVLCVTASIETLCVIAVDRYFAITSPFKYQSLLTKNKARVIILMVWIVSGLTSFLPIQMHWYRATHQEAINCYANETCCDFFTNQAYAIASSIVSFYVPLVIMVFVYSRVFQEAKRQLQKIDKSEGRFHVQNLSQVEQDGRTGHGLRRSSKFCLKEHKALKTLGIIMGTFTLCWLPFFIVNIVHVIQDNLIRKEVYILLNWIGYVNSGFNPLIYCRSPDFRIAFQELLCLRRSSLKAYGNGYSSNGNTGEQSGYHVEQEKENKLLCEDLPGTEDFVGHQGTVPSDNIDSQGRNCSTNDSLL
Chain of Muscarinic acetylcholine receptor M1 (Homo sapiens) (P11229 whole entry, looked up): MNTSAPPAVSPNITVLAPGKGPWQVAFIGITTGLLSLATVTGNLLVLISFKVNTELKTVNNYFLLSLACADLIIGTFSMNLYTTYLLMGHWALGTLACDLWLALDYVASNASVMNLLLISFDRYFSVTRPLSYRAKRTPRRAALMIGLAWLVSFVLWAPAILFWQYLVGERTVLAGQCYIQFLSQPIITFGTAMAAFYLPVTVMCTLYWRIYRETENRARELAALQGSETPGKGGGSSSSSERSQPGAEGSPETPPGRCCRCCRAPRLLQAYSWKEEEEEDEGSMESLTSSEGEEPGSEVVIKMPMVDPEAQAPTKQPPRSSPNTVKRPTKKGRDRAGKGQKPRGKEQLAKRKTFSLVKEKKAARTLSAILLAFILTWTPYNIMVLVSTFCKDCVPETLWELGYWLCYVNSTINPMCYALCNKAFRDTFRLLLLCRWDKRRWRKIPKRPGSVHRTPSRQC
Chain of KiSS-1 receptor (Homo sapiens) (Q969F8 whole entry, looked up): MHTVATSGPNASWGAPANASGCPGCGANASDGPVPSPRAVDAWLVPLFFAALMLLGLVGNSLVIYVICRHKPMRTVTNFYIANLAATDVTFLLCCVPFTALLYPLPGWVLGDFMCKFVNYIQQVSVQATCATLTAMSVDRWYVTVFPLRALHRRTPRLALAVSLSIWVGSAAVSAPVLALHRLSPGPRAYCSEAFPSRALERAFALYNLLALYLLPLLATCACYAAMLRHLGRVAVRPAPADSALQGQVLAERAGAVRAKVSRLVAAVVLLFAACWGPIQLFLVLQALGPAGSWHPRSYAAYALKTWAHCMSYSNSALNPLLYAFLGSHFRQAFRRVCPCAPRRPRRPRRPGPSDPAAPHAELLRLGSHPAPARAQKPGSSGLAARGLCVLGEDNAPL
Chain of 5-hydroxytryptamine receptor 2A (Homo sapiens) (P28223 whole entry, looked up): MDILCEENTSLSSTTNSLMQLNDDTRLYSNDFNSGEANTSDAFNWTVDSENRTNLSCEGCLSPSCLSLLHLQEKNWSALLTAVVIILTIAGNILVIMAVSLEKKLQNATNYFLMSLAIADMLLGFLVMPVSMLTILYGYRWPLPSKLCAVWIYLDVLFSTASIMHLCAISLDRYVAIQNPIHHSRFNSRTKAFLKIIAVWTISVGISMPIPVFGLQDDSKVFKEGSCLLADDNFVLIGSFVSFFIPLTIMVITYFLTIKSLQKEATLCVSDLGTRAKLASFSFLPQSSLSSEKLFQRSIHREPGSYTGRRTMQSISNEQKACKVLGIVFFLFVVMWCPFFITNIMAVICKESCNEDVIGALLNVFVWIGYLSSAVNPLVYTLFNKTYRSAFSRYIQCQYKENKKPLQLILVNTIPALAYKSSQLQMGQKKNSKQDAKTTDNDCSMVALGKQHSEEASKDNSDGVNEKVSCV

Take `[O]=[Bi]`: the values for the activity change, negative = cytotoxicity in test [1] and in test [8] were 4.16% [at 8.39 µM] and 5.64% [at 5.99 µM], respectively. Moreover, the activity, positive = activation in test [2] is 29.8% [at 8.39 µM]. Besides, the activity change in test [3] was 0.29% [at 5.22 µM, hits give high values]. For the same molecule, the activation was 0.437% [at 6.97 µM] in test [4]; 0.259% [at 5.23 µM] in test [5]; -14.4% [at 5.99 µM] in test [6]; 0.191% [at 5.99 µM] in test [7]; 6.59% [at 5.99 µM] in test [9]; 0.438% [at 7.02 µM] in test [11]. Besides, the activation in [13] is 0.394% [at 6.97 µM]; in test [14], -0.129% [at 8.39 µM]; in [16] it was 3.98% [at 8.39 µM]; in [17], 0.151% [at 8.39 µM]. The activity, negative = inhibition in [10] was 2.38% [at 5.62 µM]; in test [12] it was 3.36% [at 5.58 µM]. Besides, the values for the activity change, negative = inhibition in test [15] and in test [18] were -10.4% [at 8.39 µM] and -14.1% [at 8.38 µM], respectively.
Take `O=C(c1ccc(O)cc1)c1ccc(O)cc1`: the Potency result in test [1], in [2], in test [3], in [6], in test [7] and in test [19] was “inactive” throughout. Besides, the Potency entry in test [10], in [11], in [12], in test [13], in test [15] and in test [20] was “inactive” throughout. For the same molecule, the Potency result in [16], in test [17] and in test [18] was “inactive” throughout. Further, the outcome in test [4] and in test [5] was inactive.
`CC(C)CCCCCCc1ccc(OCCOCCO)cc1`: the Potency entry in [1], in test [2], in test [3], in [6], in [7] and in test [19] was “inactive” each time. The Potency result in [9], in test [10], in test [11], in test [12], in test [13] and in [14] was “inactive” each time. In addition, the Potency entry in test [20], in test [16] and in test [17] was “inactive” throughout. Besides, the outcome in [4] and in test [5] was inactive.
On to `Cc1cc(O)c(C(C)(C)C)cc1C(C)(C)C`, for which the Potency was 27.3 µM (active) in test [1]; 38.9 µM (active) in [3]; 40.8 µM (active) in test [19]; 18.8 µM (active) in test [10]; 34.7 µM (active) in test [11]; 43.3 µM (active) in [18]. Besides, the Potency result in [2], in test [6], in test [7], in test [12] and in test [17] was “inactive” each time. Besides, the outcome in [4] and in test [5] was inactive.
In the case of `C[C@]1(Cn2ccnn2)[C@H](C(=O)O)N2C(=O)C[C@H]2S1(=O)=O`, the Potency entry in [1], in [2], in [3], in test [6], in test [7] and in test [8] was “inactive” each time. In addition, the Potency entry in test [9], in test [20], in [16], in [17] and in test [18] was “inactive” each time. The outcome in [4] and in test [5] was inactive. Moreover, the Potency in [15] was 1.88 µM (active).
For the molecule `CCCCCCCCCCCC(=O)Cl`, the Potency entry in test [1], in test [2], in test [3], in test [6], in test [7] and in test [8] was “inactive” each time. Further, the Potency result in test [10], in [11], in [13], in [14], in test [15] and in [20] was “inactive” throughout. Moreover, the Potency result in test [16] and in test [17] was “inactive” in each case. For the same molecule, the outcome in test [4] and in test [5] was inactive.
With `O=C(Nc1ccc(Cl)c(Cl)c1)C1CC1`, the Potency entry in test [1], in test [2], in test [3], in test [6], in [7] and in test [8] was “inactive” in each case. Moreover, the Potency result in test [9], in [10], in [11], in [13], in [14] and in [15] was “inactive” in each case. The Potency entry in test [20], in [17] and in test [18] was “inactive” each time. The outcome in test [4] and in test [5] was inactive.
On to `CN1CCN(Cc2cc(-c3ccc4[nH]c(=O)oc4c3)co2)[C@@H](c2ccc(F)cc2)C1`, for which the Potency was 26.3 µM (active) in [1] and 13.2 µM (active) in [2]. The Potency entry in test [3], in test [6], in [7], in test [19], in test [13] and in test [20] was “inactive” throughout. The Potency entry in test [16] was “inactive”. Moreover, the outcome in [4] and in [5] was inactive.
Turning to `Cc1occc(=O)c1OC(=O)C(C)C`, the Potency result in test [1], in test [2], in test [3], in test [6], in test [7] and in test [19] was “inactive” each time. For the same molecule, the Potency result in test [10], in test [11], in test [12], in test [13], in test [14] and in test [15] was “inactive” each time. The Potency entry in test [20], in test [17] and in test [18] was “inactive” each time. The result in test [4] and in test [5] was inactive.
